Screens: PubChem BioAssay, several laboratories
This is a sample that favours compounds with a hit; in the whole collection about 3.3% have one here.
CTSL1 counter = blocks F. hepatica cathepsin L1 in PFM18AAP counter-screen. recombinant F. hepatica cathepsin L1, Z-Leu-Arg-MCA fluorescence. inhibition, % at 5.96 µM. 300,000 compounds, 0.49% hits. AID 1906;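 active = inhibition above the mean of all tested compounds plus 3 SD, set per screening campaign, cut at about 17% in these data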;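 also: 0% = plate median of test compound wells and 100% = 1 µM Z-Phe-Ala-diazomethylketone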
TPT1 inh = inhibitors of Candida albicans tRNA 2'-phosphotransferase TPT1. recombinant caTPT1, FP RNA substrate dephosphorylation. inhibition, % at 5 µM. 300,000 compounds, 0.81% hits. AID 1962;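 active = inhibition above the mean of all tested compounds plus 3 SD, set per screening campaign, cut at about 24% in these data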;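 also: plate controls were DMSO alone for no effect and ferristatin control at 100 nM for full effect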
PHOSPHO1 inh = PHOSPHO1 (human) inhibition; Q8TCT1; recombinant PHOSPHO1, absorbance phosphatase assay; inhibition, % at 13.3 µM; 290,000 compounds, 1.1% hits; in the data active = inhibition above about 60%
NRP1-CendR mod = modulators of CendR peptide binding to human neuropilin-1; inhibition, % at 25 µM; O14786; 360,000 compounds, 0.85% hits; FAM-RPARPAR peptide binding to NRP-1, fluorescence polarization;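 active = inhibition or corrected inhibition above about 18%, plus a signal ratio from 0.5 to 1.5, limit read from the data, passing the limit was not always enough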
Rpn11 inh = Rpn11 (human) deubiquitinase inhibition; 360,000 compounds, 0.59% hits; inhibition, % at 20 µM; human 26S proteasome, Ub4-pepOG fluorescence polarization; 20S core pre-blocked with epoxomicin;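 active = inhibition at 20 µM, scaled to each plate's controls, above about 33%, limit read from the data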
HNF4A DNA FP = change in binding of human HNF4 alpha to DNA; activity change, % at 10 µM; AID 1224865; 360,000 compounds, 0.3% hits; HNF4a-FITC DNA binding, fluorescence polarization, 1 h; in the data active = activity change above about 30%, passing the limit was not always enough
Target sequence (P41235 whole entry, looked up): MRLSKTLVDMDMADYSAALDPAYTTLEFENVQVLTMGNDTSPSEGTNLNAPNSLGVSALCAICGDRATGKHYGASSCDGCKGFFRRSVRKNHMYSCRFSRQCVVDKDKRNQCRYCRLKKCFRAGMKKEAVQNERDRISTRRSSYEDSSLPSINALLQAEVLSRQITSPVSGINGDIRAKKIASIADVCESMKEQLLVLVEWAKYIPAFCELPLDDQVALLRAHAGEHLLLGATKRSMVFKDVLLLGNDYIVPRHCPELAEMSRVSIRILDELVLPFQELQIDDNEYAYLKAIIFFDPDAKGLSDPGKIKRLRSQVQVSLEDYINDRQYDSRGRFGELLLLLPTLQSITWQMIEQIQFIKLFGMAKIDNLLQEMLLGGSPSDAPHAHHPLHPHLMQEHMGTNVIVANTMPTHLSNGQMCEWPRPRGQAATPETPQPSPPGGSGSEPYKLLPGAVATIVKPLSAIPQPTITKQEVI
The depositor's hits bear a star; / = not tested or not shown; ! = not confirmed by another sample.

SMILES	CTSL1 counter	TPT1 inh	PHOSPHO1 inh	NRP1-CendR mod	Rpn11 inh	HNF4A DNA FP
NC(=O)COC(=O)[C@H](Cc1c[nH]c2ccccc12)NC(=O)c1ccc(F)cc1	-7.3	0.8	21.7	5.0	-2.3	2.0
c1ccc(Cn2c(-c3ccccc3)nc3nc4ccccc4nc32)cc1	2.8	1.5	20.9	-3.6	-4.1	-1.4
CSC1=N/C(=C\c2ccc(C)o2)C(=O)S1	2.4	1.5	91.5*	-12.8	2.2	-0.7
CSCCC(NC(=O)c1ccco1)C(=O)NNC(=O)c1n[nH]c(=O)c2ccccc12 (centres undefined)	/	/	/	-8.6	0.9	1.4
O=c1oc2c3c4c(cc2s1)CCCN4CCC3	11.2	-35.0	32.0	35.5*	-63.9	-34.6
CSC1=C(C#N)C(c2ccncc2)C(C(=O)Nc2ccccc2)=C(C)N1 (centres undefined)	-0.9	-0.7	61.5*	0.3	-3.8	-1.9
COc1ccc(C(=O)CSc2nnc(CCc3ccccc3)n2-c2ccccc2)cc1	2.1	-1.1	79.0*	2.8	7.1	-0.4
N#Cc1ccc(OCC(=O)Nc2nc(-c3cccnc3)cs2)cc1	/	/	/	-28.1	2.2	-1.6
Cc1ccc(NC(=O)C2CCN(S(=O)(=O)c3cccs3)CC2)c(O)c1	0.6	0.5	62.4*	3.3	0.2	1.5
CSc1cccc(NC(=O)C(=O)NCc2ccccc2)c1	2.1	0.6	24.6	11.1	-6.7	2.5
Cc1ccc(-c2csc3nnc(SCC(=O)N4CCN(Cc5ccccc5)CC4)n23)cc1	-2.2	-0.5	73.8*	-2.9	6.8	1.3
O=C(NC1(O)C(=O)c2ccccc2C1=O)c1c(Cl)cccc1Cl	53.8*	0.9	52.9	10.9	9.1	10.1
Cc1cccc(N2CCN(C(=O)c3ccc(N4CCCC4=O)cc3)CC2C)c1 (centres undefined)	-0.2	0.6	49.5	0.4	-2.8	2.1
COc1ccc(C2(C)NC(=O)N(CC(=O)Nc3ccc(-c4nc5ccc(C)cc5s4)cc3)C2=O)cc1 (centres undefined)	2.4	18.9	-6.1	-6.9	14.0	8.9
CCn1c(-c2ccc(OC)c(OC)c2)n[nH]c1=S	7.8	2.0	5.4	13.0	0.7	-0.7
COc1cc2nc(COc3ccc(C#N)cc3)n(CC#N)c(=O)c2cc1OC	-1.1	4.5	16.3	1.0	-1.5	-0.1
Fc1ccc(C2=Nn3c(Cc4ccccc4F)nnc3SC2)cc1	8.9	1.3	62.2*	6.0	6.4	2.6
CN(c1ccc(C(=O)NCc2ccccn2)cc1)S(=O)(=O)c1ccc(Cl)cc1	-0.5	-5.5	61.0*	7.1	2.3	-6.2
COc1ccc(-c2csc(NC(CO)c3nc4ccccc4n3CCCO)n2)cc1 (centres undefined)	0.2	-4.1	/	26.1*	1.7	4.3
CC(C)NC(=S)N/N=C/c1cccnc1	3.6	-0.2	7.5	37.4*	5.4	-1.4
CN(C)CCOC(c1ccc(Cl)cc1)c1ccccn1 (centres undefined)	-2.9	-1.2	23.8	21.2*!	-4.5	1.4
CN(C)c1ccc(N=Cc2nc(-c3ccccc3)oc2OC(=O)c2cccc(Br)c2)cc1	23.8*	14.8	4.9	130.7	/	4.9
CC1(C)OC(=O)C=C[C@]2(C)[C@H]3CC[C@@]4(C)[C@H](C(=O)O)OC(=O)[C@H]5O[C@]54[C@]3(C)C(=O)C[C@@H]12	/	/	/	22.2*	-0.1	-1.2
Cc1ccc(C)c(SCC(=O)OC/C(O)=C(\C#N)c2nc3ccccc3[nH]2)c1	/	/	34.9	-57.4	22.3	12.2
CCN(CC)c1ccc(C(=C2C=CC(=[N+](CC)CC)C=C2)c2ccccc2)cc1	/	/	/	-1.1	4.3	0.0
SMILES	CTSL1 counter	TPT1 inh	PHOSPHO1 inh	NRP1-CendR mod	Rpn11 inh	HNF4A DNA FP
COc1ccccc1CNC(=O)Cc1ccc(C)cc1	1.7	2.6	20.0	43.1*	1.4	-0.6
CN(C)S(=O)(=O)n1cc(/C=C(\NC(=O)c2ccccc2)C(=O)NCCCN2CCOCC2)c2ccccc21	2.0	0.1	20.7	-5.2	-3.6	0.1
COc1ccc(N2C(=O)CC(Sc3ncn[nH]3)C2=O)c(OC)c1 (centres undefined)	1.2	-1.8	92.2*	-19.5	-1.0	-2.2
O=C(CSc1nnc(-c2ccccc2)o1)c1nnc(-c2ccccc2)o1	9.1	19.1	93.5*	-40.5	31.7	12.6
CC(C)(C)CC(C)(C)NC(=S)Nc1ccc2nc(-c3ccccn3)c(-c3ccccn3)nc2c1	4.8	14.7	95.9*	-80.3	/	26.7
COc1ccc(N2CCN(C(=O)c3ccc(Br)cc3)CC2)c([N+](=O)[O-])c1	-10.5	3.1	27.4	16.4*	3.5	2.8
Cc1ccc(S(=O)(=O)N(C)c2ccc(C(=O)NCc3ccccn3)cc2)cc1	10.1	0.9	37.3	6.4	-2.5	2.2
Cc1cnc(C(=O)OCc2nc3ccccc3o2)cn1	/	/	/	-8.1	-1.0	-1.8
N#Cc1ccc(OCC(=O)N(C2CCCCC2)C2CCS(=O)(=O)C2)cc1 (centres undefined)	/	/	/	-7.7	0.0	3.4
CCN(C(=O)CSc1nnc(-c2c[nH]c3ccccc23)n1C1CC1)C1CCS(=O)(=O)C1 (centres undefined)	/	/	/	5.3	-4.2	0.2
CC(C)(C)OC(=O)NCc1ccc(CNC(=O)c2nc[nH]c2C(=O)N2CCc3ccccc3C2)cc1	/	/	/	34.7*	4.1	-6.4
COc1cccc(NC(=O)CN(C)C(=O)c2cccc(NS(=O)(=O)c3ccccc3)c2)c1	/	/	/	30.2*	3.0	2.6
COc1ccccc1NC(=S)NNC(=O)c1ccc(O)cc1	-2.5	-2.5	70.9*	-2.1	-6.6	3.4
C=CCn1c(CCNC(=O)c2ccc(Cl)c(Cl)c2)nnc1SCCOc1ccc(OC)cc1	0.9	-3.5	-0.1	25.8*	0.6	1.6
COc1ccc(Cn2c3ccc(OC)cc3c3nc4ccccc4nc32)cc1	1.4	-0.5	3.5	48.9*	-99.4	-45.2
COc1ccccc1C(=O)N/C(=C\c1cn(S(=O)(=O)N(C)C)c2ccccc12)C(=O)NCCCN1CCOCC1	-0.1	-0.3	29.3	44.0*	-3.7	-0.5
c1ccc(Cc2nnc3n2N=C(c2ccccc2)CS3)cc1	1.1	-1.2	17.0	-1.8	-1.9	-1.9
COC(=O)c1cc(NC(=O)c2cccc(C(F)(F)F)c2)c(=O)oc1C	-0.1	5.4	-12.3	-8.3	4.6	1.7
N#Cc1ccccc1Cn1c(=O)n(Cc2ccc(C(=O)NCc3ccco3)cc2)c(=O)c2ccccc21	5.2	-0.1	-38.4	1.8	5.3	0.1
Cc1ccc(OCC(=O)Nc2ccc(CN3CCOCC3)cc2)cc1	-1.1	-1.1	61.0*	8.8	-5.0	0.7
CCn1c(CC(=O)Nc2cccc(Cl)c2Cl)nnc1SCCOc1ccc(OC)cc1	-1.8	-0.3	71.5*	-40.9	0.3	-2.8
